Data as given in publication PMC5540273 (PLoS ONE, 2017).

How the values were obtained:
Settings in all cases: concentration: 1 μM, replicates: in singlicate; n = 1
ABL2 = tested on: ABL2
ACVR1B = tested on: ACVR1B
ACVR1 = tested on: ACVR1
ACVR2A = tested on: ACVR2A
ACVR2B = tested on: ACVR2B
ACVRL1 = tested on: ACVRL1
ADCK3 = tested on: T1, ADCK3
T1 construct: gene CABC1

ADCK4 = tested on: ADCK4
AKT1 = tested on: AKT1
AKT2 = tested on: AKT2
AKT3 = tested on: AKT3
ALK = tested on: ALK
AMPK-alpha1 = tested on: T2, AMPK-alpha1
T2 construct: gene PRKAA1

AMPK-alpha2 = tested on: T3, AMPK-alpha2
T3 construct: gene PRKAA2

ANKK1 = tested on: ANKK1
ARK5 = tested on: T4, ARK5
T4 construct: gene NUAK1

ASK1 = tested on: T5, ASK1
T5 construct: gene MAP3K5

ASK2 = tested on: T6, ASK2
T6 construct: gene MAP3K6

AURKA = tested on: AURKA
AURKB = tested on: AURKB
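Further: KINOMEscan kinase panel screen.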

Row | Structure (SMILES) | %Inh (ABL2) [%] | %Inh (ACVR1B) [%] | %Inh (ACVR1) [%] | %Inh (ACVR2A) [%] | %Inh (ACVR2B) [%] | %Inh (ACVRL1) [%] | %Inh (ADCK3) [%] | %Inh (ADCK4) [%] | %Inh (AKT1) [%] | %Inh (AKT2) [%] | %Inh (AKT3) [%] | %Inh (ALK) [%] | %Inh (AMPK-alpha1) [%] | %Inh (AMPK-alpha2) [%] | %Inh (ANKK1) [%] | %Inh (ARK5) [%] | %Inh (ASK1) [%] | %Inh (ASK2) [%] | %Inh (AURKA) [%] | %Inh (AURKB) [%]
1 | CS(=O)(=O)CCNCc1nc(-c2ccc3ncnc(Nc4ccc(OCc5cccc(F)c5)c(Cl)c4)c3c2)cs1.Cl [GW583340] | 0 | 0 | 0 | 0 | 0 | 0 | 1 | 20 | 0 | 0 | 0 | 0 | 0 | 0 | 0 | 11 | 11 | 0 | 5 | 0
2 | Cl.Fc1ccccc1COc1ccc(Nc2ncnc3ccc(-c4nnc(C(F)(F)F)o4)cc23)cc1Cl [GW424170] | 0 | 0 | 0 | 0 | 0 | 0 | 0 | 22 | 0 | 0 | 0 | 0 | 0 | 0 | 0 | 0 | 0 | 0 | 13 | 0
3 | Nc1n[nH]c2nnc(-c3ccccc3)cc12 [SB-517389] | 13 | 0 | 16 | 0 | 4 | 0 | 6 | 16 | 0 | 13 | 0 | 29 | 0 | 16 | 0 | 1 | 61 | 0 | 13 | 32
4 | Nc1nc(-c2ccc3c(N)n[nH]c3c2)cc(N2CCCCC2)n1 [GSK2228768] | 12 | 0 | 0 | 0 | 0 | 0 | 0 | 6 | 0 | 0 | 0 | 14 | 0 | 0 | 3 | 0 | 0 | 9 | 0 | 14
5 | C[C@H]1CC[C@@H](C(=O)Nc2ccccc2)CN1c1cc(-c2ccc3c(N)n[nH]c3c2)nc(N)n1 [GSK2283293] | 15 | 0 | 0 | 0 | 0 | 0 | 11 | 40 | 0 | 6 | 0 | 30 | 0 | 13 | 11 | 1 | 0 | 5 | 0 | 6
6 | COc1ccc(Nc2nccc(N3CCC(NC(=O)Nc4ccc5c(c4)OCO5)C3)n2)cc1 (stereo not drawn) [GSK1379745] | 18 | 0 | 1 | 0 | 5 | 0 | 17 | 41 | 0 | 7 | 0 | 20 | 24 | 24 | 2 | 9 | 9 | 5 | 6 | 13
7 | CNc1nccc(-c2c(-c3ccc(F)cc3)ncn2CCCN2CCOCC2)n1 [SB-222516] | 12 | 19 | 8 | 4 | 4 | 15 | 1 | 0 | 18 | 0 | 14 | 12 | 0 | 9 | 39 | 0 | 9 | 12 | 0 | 11
8 | CSc1ccc(NC2=C(c3ccccc3Cl)C(=O)NC2=O)cc1 [SB-342411] | 3 | 0 | 0 | 0 | 0 | 0 | 16 | 0 | 0 | 11 | 0 | 0 | 25 | 0 | 20 | 0 | 0 | 0 | 21 | 2
9 | Cl.c1ccc(Cn2ccc3cc(Nc4ncnc5ccccc45)ccc32)cc1 [GW275568] | 0 | 0 | 10 | 2 | 16 | 0 | 24 | 4 | 3 | 12 | 0 | 0 | 11 | 0 | 43 | 29 | 1 | 0 | 17 | 30
